Test results published in PubChem BioAssay (NCI).
The panel holds about 79,000 compounds, 15% with a hit somewhere; the sample as a whole holds those more often. Active and inactive are the calls of the source. Rule as the data show it: active = growth inhibition above about 70%; inactive = the rest.

Key:
[1] = NCI Yeast Anticancer Drug Screen. Data for the rad52 strain (AID 147);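 also: 0% = growth of vehicle-treated control cultures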; conditions: S. cerevisiae rad52 mutant growth inhibition, hits give high values
Outline: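 Compounds are applied to a genetically defined yeast strain lacking normal DNA damage repair, and inhibition of growth is expressed relative to cultures given vehicle only.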

[2] = NCI Yeast Anticancer Drug Screen. Data for the wt1 strain (AID 149);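 also: 0% = growth of vehicle-treated wt1 cultures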; conditions: S. cerevisiae wt1 strain (SPY 50644) growth inhibition, hits give high values
Outline: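 Using yeast strain wt1, compound-induced growth inhibition was determined against vehicle-treated cultures.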

[3] = NCI Yeast Anticancer Drug Screen. Data for the rad50EPP+ strain (AID 151);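 also: 0% = growth of vehicle-treated control cultures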; conditions: S. cerevisiae rad50 mutant strain, hits give high values
Outline: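 Compounds were applied to the rad50EPP+ yeast strain, which bears a defined DNA repair alteration, and growth inhibition was determined relative to vehicle-treated cultures.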

[4] = NCI Yeast Anticancer Drug Screen. Data for the mgt1 strain (AID 153); conditions: S. cerevisiae mgt1 mutant growth inhibition, hits give high values
Outline: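 Strain: mgt1 yeast, one of a set carrying defined DNA damage repair or cell cycle control alterations. Compound-treated growth compared with vehicle.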

[5] = NCI Yeast Anticancer Drug Screen. Data for the rad50 strain (AID 155);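 also: 0% = growth of vehicle-only cultures of the same strain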; conditions: S. cerevisiae rad50 strain growth inhibition, hits give high values
Outline: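 Relative growth inhibition (compound vs vehicle) was measured in yeast with a defined repair-gene alteration.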

[6] = NCI Yeast Anticancer Drug Screen. Data for the mec2-1 strain (AID 157); conditions: S. cerevisiae mec2-1 strain, hits give high values
Outline: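 Strain: mec2-1 (DNA repair/cell cycle alteration). Compound exposure, then growth measured; inhibition expressed relative to vehicle.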

[7] = NCI Yeast Anticancer Drug Screen. Data for the rad14 strain (AID 159);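 also: 0% = growth of vehicle-treated control cultures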; conditions: S. cerevisiae rad14 strain growth inhibition, hits give high values
Outline: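 Screen for anticancer potential: a yeast strain altered in DNA damage repair is grown with compound, and reduced growth is quantified against vehicle controls.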

[8] = NCI Yeast Anticancer Drug Screen. Data for the sgs1 mgt1 strain (AID 161);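 also: 0% = growth of cultures given vehicle only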; conditions: S. cerevisiae sgs1 mgt1 strain, hits give high values
Outline: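 Mutant yeast exposed to compound; growth scored against vehicle-only wells.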

[9] = NCI Yeast Anticancer Drug Screen. Data for the cln2 rad14 strain (AID 165);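 also: 0% = growth equal to vehicle treated cultures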; conditions: S. cerevisiae cln2 rad14 strain, hits give high values
Outline: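 Compounds are applied to the cln2 rad14 yeast strain, and growth is then compared with that of vehicle-treated cultures to give inhibition.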

[10] = NCI Yeast Anticancer Drug Screen. Data for the bub3 strain (AID 167); conditions: S. cerevisiae bub3 mutant strain, hits give high values
Outline: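 Screening used yeast with an engineered genetic alteration affecting cell cycle control. Compound-exposed cultures were compared with vehicle cultures, and reduced growth was taken as inhibition.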

[11] = NCI Yeast Anticancer Drug Screen. Data for the wt2 strain (AID 169);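 also: 0% = growth of vehicle-treated yeast cultures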; conditions: S. cerevisiae wt2 strain growth inhibition, hits give high values
Outline: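 This strain belongs to a panel of yeast strains with defined genetic alterations in DNA damage repair or cell cycle control. Compounds are applied, and growth inhibition is measured against vehicle-treated cultures.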

[12] = NCI Yeast Anticancer Drug Screen. Data for the mlh1 strain (AID 171);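 also: 0% = growth of vehicle-treated control cultures of the same strain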; conditions: S. cerevisiae mlh1 strain growth inhibition, hits give high values
Outline: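 Growth of the mutant yeast strain after compound exposure, expressed as inhibition relative to vehicle-only controls.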

[13] = NCI Yeast Anticancer Drug Screen. Data for the sgs1 strain (AID 173);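 also: 0% = growth of vehicle-only control cultures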; conditions: S. cerevisiae sgs1 mutant, hits give high values
Outline: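 Growth of a yeast strain bearing a defined genetic alteration is measured after compound treatment. Inhibition is expressed relative to vehicle-only controls.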

[14] = NCI Yeast Anticancer Drug Screen. Data for the rad18 strain (AID 177); conditions: S. cerevisiae rad18 mutant growth inhibition, hits give high values
Outline: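 Growth of the mutant yeast strain after compound exposure, normalised to vehicle-only cultures.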

[15] = NCI Yeast Anticancer Drug Screen. Data for the CLN2oe strain (AID 163);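 also: 0% = growth of vehicle-only control cultures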; conditions: S. cerevisiae CLN2oe strain, hits give high values
Outline: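 Growth of a genetically modified yeast strain is measured after compound exposure and compared with cultures given vehicle alone.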

[16] = at 5.0 µM (retest, dose inferred, filed as 0.5)
[17] = at 50.0 µM (retest, dose inferred, filed as 5.0)

Measured: growth inhibition

COC(=O)/C=C(/CC(=O)OC)C(=O)OC
active: [8]; [16] 90% | [9]; at 50.0 µM 77.8%
inactive: [1]; at 1.2 µM 0% | [1]; at 3.7 µM -1% | [1]; at 11.0 µM -1% | [1]; at 33.0 µM -1% | [1]; at 100.0 µM -2% | [2]; at 1.2 µM -2% | [2]; at 3.7 µM 0% | [2]; at 11.0 µM -1% | [2]; at 33.0 µM -3% | [2]; at 100.0 µM -3% | [3]; at 1.2 µM 2% | [3]; at 3.7 µM -2% | [3]; at 11.0 µM -1% | [3]; at 33.0 µM -1% | [3]; at 100.0 µM -3% | [4]; at 1.2 µM -3% | [4]; at 3.7 µM 0% | [4]; at 11.0 µM 0% | [4]; at 33.0 µM 0% | [4]; at 100.0 µM -3% | [5]; at 1.2 µM 0% | [5]; at 3.7 µM -44% | [5]; [16] 59% | [5]; at 11.0 µM 4% | [5]; at 33.0 µM -4% | [5]; [17] 3% | [5]; at 50.0 µM 16.6% | [5]; at 100.0 µM -4% | [6]; at 1.2 µM -1% | [6]; at 3.7 µM -3% | [6]; [16] 12% | [6]; at 11.0 µM 1% | [6]; at 33.0 µM 0% | [6]; [17] 6% | [6]; at 50.0 µM 9.4% | [6]; at 100.0 µM -3% | [7]; at 1.2 µM 0% | [7]; at 3.7 µM 1% | [7]; at 11.0 µM 2% | [7]; at 33.0 µM 3% | [7]; at 100.0 µM -1% | [8]; [17] 15% | [8]; at 50.0 µM -8.4% | [9]; [16] 15% | [9]; [17] -1% | [10]; at 1.2 µM -4% | [10]; at 3.7 µM -3% | [10]; [16] 9% | [10]; at 11.0 µM -2% | [10]; at 33.0 µM -2% | [10]; [17] 15% | [10]; at 50.0 µM -15.2% | [10]; at 100.0 µM -1% | [11]; at 1.2 µM -3% | [11]; at 3.7 µM 8% | [11]; at 11.0 µM 0% | [11]; at 33.0 µM -1% | [11]; at 100.0 µM -1% | [12]; at 1.2 µM -2% | [12]; at 3.7 µM -1% | [12]; at 11.0 µM 0% | [12]; at 33.0 µM 0% | [12]; at 100.0 µM -2% | [13]; at 1.2 µM 0% | [13]; at 3.7 µM 1% | [13]; at 11.0 µM 3% | [13]; at 33.0 µM 2% | [13]; at 100.0 µM 3% | [14]; at 1.2 µM 3% | [14]; at 3.7 µM 2% | [14]; at 11.0 µM 1% | [14]; at 33.0 µM 1% | [14]; at 100.0 µM -4%

CCc1nc2ccc(NCCN(C)C)c3c(=O)c4ccccc4n1c23
active: [1]; at 33.0 µM 81% | [1]; at 100.0 µM 85% | [3]; at 100.0 µM 71% | [5]; at 11.0 µM 74% | [5]; at 33.0 µM 89% | [5]; [17] 86% | [5]; at 100.0 µM 91%
inactive: [1]; at 1.2 µM 12% | [1]; at 3.7 µM 39% | [1]; at 11.0 µM 60% | [2]; at 1.2 µM 25% | [2]; at 3.7 µM 29% | [2]; at 11.0 µM 31% | [2]; at 33.0 µM 22% | [2]; at 100.0 µM 22% | [3]; at 1.2 µM 14% | [3]; at 3.7 µM 26% | [3]; at 11.0 µM 39% | [3]; at 33.0 µM 57% | [4]; at 1.2 µM 37% | [4]; at 3.7 µM 38% | [4]; at 11.0 µM 29% | [4]; at 33.0 µM 23% | [4]; at 100.0 µM 40% | [5]; at 1.2 µM 46% | [5]; at 3.7 µM 49% | [5]; [16] 38% | [5]; at 50.0 µM 29.1% | [6]; at 1.2 µM 25% | [6]; at 3.7 µM 26% | [6]; [16] 4% | [6]; at 11.0 µM 11% | [6]; at 33.0 µM 24% | [6]; [17] 40% | [6]; at 50.0 µM 20.1% | [6]; at 100.0 µM 16% | [8]; [16] 3% | [8]; [17] 28% | [8]; at 50.0 µM 19.6% | [15]; at 1.2 µM 18% | [15]; at 3.7 µM 13% | [15]; at 11.0 µM 17% | [15]; at 33.0 µM 33% | [15]; at 100.0 µM 46% | [9]; [16] 14% | [9]; [17] 26% | [9]; at 50.0 µM 21.8% | [10]; at 1.2 µM 9% | [10]; at 3.7 µM 11% | [10]; [16] 4% | [10]; at 11.0 µM 5% | [10]; at 33.0 µM 3% | [10]; [17] 32% | [10]; at 50.0 µM -4.2% | [10]; at 100.0 µM 26% | [11]; at 1.2 µM -39% | [11]; at 3.7 µM -34% | [11]; at 11.0 µM -29% | [11]; at 33.0 µM -31% | [11]; at 100.0 µM 5%
